Laboratory results: PubChem BioAssay (Tox21)
Inconclusive results are not listed. A number with no mark means an inactive call. Activity calls are given as the source filed them. The call rests on the fitted dose curve; in most records, active means well fitted cell-killing curve with a large enough effect in the repeat runs; inconclusive means weak or mixed curves, or effect the other way; inactive means flat fitted curve, though single readings scatter.

Test: cAMP Responsive Elements (CRE) small molecule agonists, cell-based qHTS assay: qHTS cell viability counter screen (AID 2060914); further: nearly all actives have a fitted effect of over 50% in size
Conditions: CRE-bla HEK293T viability, CellTiter-Glo luminescence, 5 h; series mostly up to 92.4 µM; activity change, negative = cytotoxicity: at the top concentration
Procedure, shortened: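 Cells are seeded and incubated 18 h, treated with compounds in DMSO for 3 h, read for the bla reporter, then given CellTiter-Glo; luminescence is measured after 30 min at room temperature.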
On the % scale 0 is the no-effect control and ±100 the full control effect; potency means the concentration at half of the fitted maximal effect.

Q: Which “activity change, negative = cytotoxicity” value does the source give for `c1ccc(C(O[C@@H]2CCCN(CCc3ccc4c(c3)OCO4)C2)c2ccccc2)cc1` here?
A: -17%

Q: With `O=C(CCCN1CCC(O)(c2cccc(C(F)(F)F)c2)CC1)c1ccc(F)cc1` as the compound, how does the “activity change, negative = cytotoxicity” value read?
A: 10.2% [at 42.5 µM]

Q: For `Cn1cnc2c1c(=O)[nH]c(=O)n2C`, which Potency is on record?
A: inactive

Q: For `O=C1OC(=O)c2c(Br)c(Br)c(Br)c(Br)c21`, which “activity change, negative = cytotoxicity” value is on record?
A: 0.967%

Q: With `CCCCCCC#CC(=O)OC` as the compound, how does the “activity change, negative = cytotoxicity” value read?
A: 14.1%

Q: Which “activity change, negative = cytotoxicity” value does the source give for `CN1CCN(CCCN2c3ccccc3Sc3ccc(Cl)cc32)CC1` here?
A: 4.65% [at 42.5 µM]

Q: With `NNC(=O)CP(=O)(c1ccccc1)c1ccccc1` as the compound, how does the “activity change, negative = cytotoxicity” value read?
A: 10% [at 42.5 µM]

Q: Which “activity change, negative = cytotoxicity” value does the source give for `CC(=C(CCOC(=O)C(C)C)SSC(CCOC(=O)C(C)C)=C(C)N(C=O)Cc1cnc(C)nc1N)N(C=O)Cc1cnc(C)nc1N` here?
A: 0.0258% [at 42.5 µM]

Q: For `CC1(C)O[C@@H]2C[C@H]3[C@@H]4C[C@H](F)C5=CC(=O)CC[C@]5(C)[C@H]4[C@@H](O)C[C@]3(C)[C@]2(C(=O)CO)O1`, which Potency is on record?
A: inactive

Q: Which “activity change, negative = cytotoxicity” value does the source give for `CC(C)(C)c1ccc(C(=O)CCCCl)cc1` here?
A: -8.59% [at 42.5 µM]

Q: With `C[C@@H](C1=C(CCN(C)C)Cc2ccccc21)c1ccccn1` as the compound, how does the “activity change, negative = cytotoxicity” value read?
A: 10.3% [at 42.5 µM]

Q: For `C[C@]12C=CC(=O)C=C1CC[C@H]1[C@@H]3C[C@@H](O)[C@](O)(C(=O)CO)[C@@]3(C)C[C@H](O)[C@@]12F`, which Potency is on record?
A: inactive

Q: Which “activity change, negative = cytotoxicity” value does the source give for `Brc1cc(Br)cc(Br)c1` here?
A: 1.69%

Q: For `COC(=O)c1ccc([N+](=O)[O-])cc1`, which “activity change, negative = cytotoxicity” value is on record?
A: -2.7%

Q: Which “activity change, negative = cytotoxicity” value does the source give for `CC(=O)c1cnccn1` here?
A: 2.85%

Q: Which “activity change, negative = cytotoxicity” value does the source give for `BrCCOc1ccccc1` here?
A: 8.94%

Q: For `O=C1Nc2ccc(Cl)cc2[C@@](C#CC2CC2)(C(F)(F)F)O1`, which “activity change, negative = cytotoxicity” value is on record?
A: -16.2% [at 42.5 µM]

Q: With `C1CCCC1` as the compound, how does the “activity change, negative = cytotoxicity” value read?
A: 4.74%

Q: For `O=C(O)c1cc(Cl)cc([N+](=O)[O-])c1Cl`, which “activity change, negative = cytotoxicity” value is on record?
A: 7.91%

Q: Which “activity change, negative = cytotoxicity” value does the source give for `CCO[Si](CCCCl)(OCC)OCC` here?
A: -12.2%

Q: For `O=C(Nc1cccc(C(F)(F)F)c1)c1cc(Br)cc(Br)c1O`, which Potency is on record?
A: 27.3 µM (active)

Q: For `CC(C)CC(=O)CC(C)C`, which Potency is on record?
A: inactive

Q: Which “activity change, negative = cytotoxicity” value does the source give for `OCCN(CCO)c1ccccc1` here?
A: 5.08%

Q: For `COc1ccc(Cc2cnc(N)nc2N)cc1OC`, which “activity change, negative = cytotoxicity” value is on record?
A: -7.85% [at 42.5 µM]

Q: Which “activity change, negative = cytotoxicity” value does the source give for `C/C=C/C(=O)OCC(C)C` here?
A: -1.77%

Q: For `CC(NCCC(c1ccccc1)c1ccccc1)c1ccccc1` (stereo not given), which “activity change, negative = cytotoxicity” value is on record?
A: -16.2% [at 42.5 µM]

Q: Which Potency does the source give for `CCCCCCCCCCCCCCCO` here?
A: inactive

Q: For `CCOCCOCCOC(C)=O`, which “activity change, negative = cytotoxicity” value is on record?
A: 9.37%

Q: For `CC(C)n1c(/C=C/[C@@H](O)C[C@@H](O)CC(=O)O)c(-c2ccc(F)cc2)c2ccccc21`, which “activity change, negative = cytotoxicity” value is on record?
A: 18.1%

Q: For `O=C1CCCCCCCCCCCC(=O)OCCO1`, which “activity change, negative = cytotoxicity” value is on record?
A: -16.2%

Q: For `Nc1ccn(C2CO[C@H](CO)O2)c(=O)n1` (stereo not given in full), which “activity change, negative = cytotoxicity” value is on record?
A: 19% [at 42.5 µM]

Q: Which “activity change, negative = cytotoxicity” value does the source give for `CCOC(=O)[C@H](CCc1ccccc1)N[C@H]1CCc2ccccc2N(CC(=O)O)C1=O` here?
A: 10.7% [at 42.5 µM]

Q: Which Potency does the source give for `CCN(Cc1cccc(S(=O)(=O)O)c1)c1ccc(C(=C2C=CC(=[N+](CC)Cc3cccc(S(=O)(=O)O)c3)C=C2)c2ccccc2S(=O)(=O)[O-])cc1` here?
A: 38.7 µM (active)

Q: For `O=C(O)c1ccccc1Nc1cc(Cl)ccc1C(=O)O`, which activity change, negative = cytotoxicity is on record?
A: 0.206% [at 18.9 µM]

Q: Which “activity change, negative = cytotoxicity” value does the source give for `Cc1ccc2c(c1)CCCN2` here?
A: -3.52%

Q: With `CCN[C@H]1C[C@H](C)S(=O)(=O)c2sc(S(N)(=O)=O)cc21` as the compound, how does the “activity change, negative = cytotoxicity” value read?
A: 13.9% [at 42.5 µM]

Q: Which “activity change, negative = cytotoxicity” value does the source give for `CC1CCCC(=O)C1=O` (stereo not given) here?
A: 10.2%

Q: For `N=C(N)c1ccccc1`, which “activity change, negative = cytotoxicity” value is on record?
A: -8.03%

Q: Which Potency does the source give for `COC(=O)C1=C(C)NC(C)=C(C(=O)OCC(C)C)C1c1ccccc1[N+](=O)[O-]` (stereo not given) here?
A: inactive

Q: With `NS(=O)(=O)c1ccc(N2CCCCS2(=O)=O)cc1` as the compound, how does the “activity change, negative = cytotoxicity” value read?
A: 2.73% [at 42.5 µM]
